# Results from PubChem BioAssay (NCATS).
# Several values for one entry are separate records, joined by “and”; a condition that tells them apart may be missing. Equal values may be shown once. Records with an inconclusive call do not appear. Entries that show only a call come without a potency. Values without a mark were called inactive. Activity calls are given as the source filed them. Calls come from the whole dose curve; as a rule, active = well fitted curve in the direction sought with a large enough effect; inconclusive = small, poorly fitted or top-dose-only effect, or another doubt; inactive = no such curve, though single readings can be large; an effect the other way counts as inactive or inconclusive.
# How the values were obtained:
# [1] = biological target: Cellular tumor antigen p53 (Homo sapiens) (UniProt P04637); assay: Primary qHTS for small molecule compounds that upregulate eGFP-tagged delta133p53alpha (in N-terminal) cells. (AID 2060322); settings: NCI-H358 eGFP-delta133p53alpha fluorescence, 24 h; activation: active compounds read high; note: nearly all actives have a fitted effect of over 75% in size; note: potency is the fitted concentration of half-maximal effect; for activation: series mostly up to about 56 µM
# In short: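 NCI-H358 cells pre-induced 24 h with 10 ng/ml doxycycline to express N-terminal eGFP-delta133p53alpha, then dosed 24 h at 37C without doxycycline; fixed, Hoechst-stained, GFP intensity by laser scanning cytometry, normalized to DMSO (0%) and 57.5 uM 5-azacytidine (100%).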
# [2] = biological target: Aldehyde dehydrogenase, mitochondrial (Homo sapiens) (UniProt P05091); assay: qHTS for Inhibitors of the Aldehyde Dehydrogenase Family (ALDH2) Primary screen (AID 2061308); note: nearly all actives have a fitted effect of over 55% in size
# [3] = biological target: Retinaldehyde dehydrogenase 3 (Homo sapiens) (UniProt P47895); assay: qHTS for Inhibitors of the Aldehyde Dehydrogenase Family (ALDH1A3) Primary screen (AID 2061315)
# Cellular tumor antigen p53 (Homo sapiens), sequence (P04637 whole entry, looked up): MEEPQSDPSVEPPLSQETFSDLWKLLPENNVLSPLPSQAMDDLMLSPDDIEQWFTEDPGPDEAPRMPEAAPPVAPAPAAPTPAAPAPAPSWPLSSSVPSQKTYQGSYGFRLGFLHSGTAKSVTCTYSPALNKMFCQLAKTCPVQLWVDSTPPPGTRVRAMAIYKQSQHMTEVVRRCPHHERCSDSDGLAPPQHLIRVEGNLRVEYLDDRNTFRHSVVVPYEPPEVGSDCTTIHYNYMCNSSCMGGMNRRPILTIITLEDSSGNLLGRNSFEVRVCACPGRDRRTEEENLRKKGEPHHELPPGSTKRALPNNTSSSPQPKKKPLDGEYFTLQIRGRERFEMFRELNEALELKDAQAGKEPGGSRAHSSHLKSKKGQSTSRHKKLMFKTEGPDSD
SMILES,activation [1],Potency [2],Potency [3],Potency [1],"activity change, negative = inhibition [2]","activity change, negative = inhibition [3]"
CNC(=O)c1cc(C#N)cc(C)c1NC(=O)c1cc(Br)nn1-c1ncccc1Cl,18.3%,inactive,inactive,,,
C[C@@]1(CO)[C@H](O)CC[C@@]2(C)[C@H]1CC[C@H]1C[C@@H]3C[C@@]12CC[C@]3(O)CO,-3.82%,inactive,inactive,,,
C/C1=C/[C@@H](C)C/C=C/[C@H]2[C@@H]3O[C@]3(C)[C@@H](C)[C@H]3[C@H](Cc4c[nH]c5ccccc45)NC(=O)[C@]32C(=O)/C=C\C(=O)[C@@H]1O,,inactive,inactive,11.7 µM (active),,
O=C(O)c1ccnc2cc(C(OCCN3CCCCC3)c3ccccc3Cl)[nH]c12 (stereo not drawn),-17%,inactive,inactive,,,
C[C@@]12C[C@@H](c3ccoc3)OC(=O)C1CC[C@]1(C)[C@H]2[C@H]2C=C[C@]1(O)C(=O)O2 (stereo partly drawn),-2.29%,inactive,inactive,,,
O=C(N[C@H]1N=C(c2ccccc2F)c2cccc3c2N(CC3)C1=O)c1cc2ccccc2[nH]1,6.33%,inactive,inactive,,,
C/C=C(\C)C(=O)O[C@H]1[C@H](OC(C)=O)[C@]2(CO)[C@H](O)[C@H](O)[C@]3(C)C(=CCC4[C@@]5(C)CC[C@H](O[C@@H]6O[C@H](C(=O)O)[C@@H](O)[C@H](O[C@@H]7OC[C@H](O)[C@H](O[C@@H]8OC[C@H](O)[C@H](O)[C@H]8O)[C@H]7O)[C@H]6O[C@@H]6O[C@H](CO)[C@@H](O)[C@H](O)[C@H]6O)C(C)(C)C5CC[C@]43C)[C@@H]2CC1(C)C (stereo partly drawn),-3.05%,,,,1.02% [at 11.2 µM],2.55% [at 11.2 µM]
C[C@]12CC[C@@H](O)C[C@H]1CC[C@@H]1[C@@H]2CC[C@]2(C)C(=O)CC[C@@H]12,3.67%,inactive,inactive,,,
COC(=O)N1CCN(C(=O)Cc2ccc(Cl)c(Cl)c2)[C@@H](CN2CCCC2)C1,1.91%,inactive,inactive,,,
C=C(C)[C@@H]1[C@H]2OC(=O)[C@H]1[C@]1(O)C[C@H]3O[C@]34C(=O)O[C@H]2[C@]14C,4.33%,inactive,inactive,,,
O=C1C[C@@H]2OCC=C3CN4CC[C@]56c7ccccc7N1[C@H]5[C@H]2[C@H]3C[C@H]46,-3.57%,inactive,inactive,,,
CCC1=CC2CN3CCc4c([nH]c5ccccc45)[C@@](C(=O)OC)(C2)[C@@H]13,6.11%,inactive,inactive,,,
COc1cc(O)c2c(c1)/C=C/C[C@@H](O)[C@@H](O)C(=O)CCC[C@H](C)OC2=O,-12.2%,inactive,inactive,,,
C/C=C(\C)C(=O)OC1CC2C(CC=C3CC(OC4CC(OC)C(OC5CC(OC)C(OC6CC(OC)C(OC7CC(OC)C(O)C(C)O7)C(C)O6)C(C)O5)C(C)O4)CCC32C)C2(O)CCC(C(C)=O)C12C (stereo not drawn),-6.11%,inactive,inactive,,,
COc1c(C(C)C)cc2c(c1O)[C@@]1(C(=O)O)CCCC(C)(C)C1CC2 (stereo partly drawn),-13%,inactive,inactive,,,
C=CC(C)(O)CC/C=C(\C)C(=O)O[C@H]1[C@H](O)[C@@H](CO)O[C@@H](OC(=O)[C@]23CCC(C)(C)CC2C2=CCC4[C@@]5(C)CC[C@H](O[C@@H]6O[C@H](CO[C@@H]7OC[C@H](O)[C@H](O)[C@H]7O[C@@H]7OC[C@@H](O)[C@H](O)[C@H]7O)[C@@H](O)[C@H](O)[C@H]6O)C(C)(C)C5CC[C@@]4(C)[C@]2(C)CC3)[C@@H]1OC1OC(C)C(O[C@@H]2OC[C@@H](O)[C@H](O[C@@H]3OC[C@@H](O)[C@H](O)[C@H]3O)[C@H]2O)C(O)C1O (stereo partly drawn),-6.87%,,,,12% [at 11.2 µM],3.26% [at 11.2 µM]
CN1C[C@@H]2CN(c3ccc(-c4ccccc4)nn3)C[C@@H]2C1,14.3%,inactive,inactive,,,
COC(=O)[C@@]1(C)C(=O)C=C[C@]2(C)c3c(O)cc(C(C)C)cc3[C@H](O)[C@@H](OC(C)=O)C12 (stereo partly drawn),-3.05%,inactive,inactive,,,
C=CC/C=C\C/C=C\CCCCCCCc1cc(O)cc(O)c1,-9.92%,inactive,inactive,,,
CN1C(=O)C(Cc2ccc3ccccc3c2)N=C(c2ccc(O)cc2)c2cc(Cl)ccc21 (stereo not drawn),10.3%,inactive,inactive,,,
CC1=CC2/C=C(\C)CCC(O)C(O)/C=C/C(=O)C23C(=O)NC(CC(C)C)C3C1C (stereo not drawn),,inactive,inactive,13.1 µM (active),,
CC(=O)O[C@@H]1[C@@H](O)[C@H]2O[C@@H]3C=C(C)[C@@H](O)C[C@]3(CO)[C@]1(C)[C@]21CO1,,inactive,inactive,1.48 µM (active),,
CN1C(=O)N(c2ccc(C#N)c(C(F)(F)F)c2)C(=O)[C@]1(CO)c1ccccc1,17%,inactive,inactive,,,
C[C@]12CC[C@H](O)C[C@H]1CC[C@@H]1[C@@H]2[C@H](O)C(=O)[C@]2(C)[C@@H](c3ccc(=O)oc3)CC[C@]12O,,inactive,inactive,0.19 µM (active),,
CC(N[C@H]1C[C@H]1c1ccccc1)c1ccc2c(c1)OCCO2 (stereo partly drawn),-13.9% and -18.6%,inactive,inactive,,,
Cc1sc2c(c1C)C(c1ccc(Cl)cc1)=NC(CC(=O)OC(C)(C)C)c1nnc(C)n1-2 (stereo not drawn),7.64%,inactive,inactive,,,
